Growth data for 13 compounds are collected here from PubChem BioAssay (NCI).

The panel holds about 83,000 compounds, 20% with a hit somewhere; the sample as a whole holds those more often.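 A percent growth of 40 corresponds to 60% growth inhibition; 0 means no net growth; -100 means all cells died. Active threshold: below 10.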 Unmarked numbers belong to inactive results. Active and inactive are the calls of the source.

The assay deals with HL-60(TB) leukemia. Put plainly: NCI-60 one-dose screen, 48 h (100 = growth as untreated, 0 = no growth, -100 = all killed). The following applies: 10 µM unless noted.
As to `COc1cc2c(cc1OCCCOC1=C=C=C(c3ccc4c(c3)c3cc(-c5ccc(OCCCOc6cc7c(cc6OC)C(=O)N6CCC[C@H]6C=N7)cc5)ccc3n4S(=O)(=O)c3ccc(C)cc3)C=C1)N=C[C@@H]1CCCN1C2=O`, the growth is 10.5%. With `CC(C)(C)c1ccc(Cn2c(-c3nonc3N)nc3ccccc32)cc1` the figure was 51.4%; with `Cc1ccc(C(F)(F)F)cc1N1CCN(C(=O)[C@H]2C[C@H]2c2ccc(C(F)(F)F)nc2)CC1`, 81.8%. The value for `Nc1ccc(S(=O)(=O)c2ccc(NO)cc2)cc1` was 107%.

Regarding `CC(C)c1ccc(Cn2ccc3c4c(N)nc(NC5CC5)nc4ccc32)cc1`, the growth was -68.8% (active).

Take `CCN(CC)c1ccc(C2CC(c3cc(OC)c(OC)c(OC)c3)=NN2)cc1` (stereo not drawn): the growth is -35.1% (active). In the case of `CCCNc1nc(N(C)O)nc(N(C)O)n1`, the growth was 3.47% (active). In the case of `CCCCCN(CCCCC)CCC[C@@H](C)[C@H]1CC[C@H]2[C@@H]3[C@H](OCCCN)C[C@@H]4C[C@H](OCCCN)CC[C@]4(C)[C@H]3C[C@H](OCCCN)[C@]12C`, the growth was -16.8% (active). The value for `O=C(Nc1ccc(Cl)cc1)c1cc(-c2ccc(Cl)cc2)c2sc(=O)[nH]c2n1` was -53.7% (active). For `COc1ccc(OC)c(/C=C/c2nnc(Nc3ccc(Cl)cc3)o2)c1`, the growth is 80.6%. The value for `COc1nc2c(cc1S(=O)(=O)c1ccccc1)CCc1c-2cnn1-c1ccccc1` was 58.7%; that for `O=C(O)CSCc1nnc2n(Cc3ccccc3)c(=O)c3c4c(sc3n12)CCCC4` was 94.9%; that for `CC(O)COc1ccc(-c2ccccc2)cc1` (stereo not drawn) was 102%.
